# Source: PMC5540273 (PLoS ONE, 2017)
# What was measured:
# Settings in all cases: concentration: 1 μM, replicates: in singlicate; n = 1
# MLK1 = test system: T1, MLK1
# T1 construct: gene MAP3K9
# MLK2 = test system: MLK2
# MLK3 = test system: MLK3
# MRCKA = test system: MRCKA
# MRCKB = test system: T2, MRCKB
# T2 construct: gene CDC42BPB
# MST1R = test system: MST1R
# MST1 = test system: T3, MST1
# T3 construct: gene STK4
# MST2 = test system: T4, MST2
# T4 construct: gene STK3
# MST3 = test system: T5, MST3
# T5 construct: gene STK24
# MST4 = test system: MST4
# MTOR = test system: MTOR
# MUSK = test system: MUSK
# MYLK2 = test system: MYLK2
# MYLK4 = test system: MYLK4
# MYLK = test system: MYLK
# MYO3A = test system: MYO3A
# MYO3B = test system: MYO3B
# NDR1 = test system: T6, NDR1
# T6 construct: gene STK38
# NDR2 = test system: NDR2
# NEK10 = test system: NEK10
# 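Also: KINOMEscan kinase panel screen.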
Structure (SMILES),%Inh (MLK1) [%],%Inh (MLK2) [%],%Inh (MLK3) [%],%Inh (MRCKA) [%],%Inh (MRCKB) [%],%Inh (MST1R) [%],%Inh (MST1) [%],%Inh (MST2) [%],%Inh (MST3) [%],%Inh (MST4) [%],%Inh (MTOR) [%],%Inh (MUSK) [%],%Inh (MYLK2) [%],%Inh (MYLK4) [%],%Inh (MYLK) [%],%Inh (MYO3A) [%],%Inh (MYO3B) [%],%Inh (NDR1) [%],%Inh (NDR2) [%],%Inh (NEK10) [%]
COc1cc(Nc2nccc(-c3c(-c4cccc(NC(=O)c5c(F)cccc5F)c4)nn4ncccc34)n2)cc(OC)c1OC [GSK327238],9,39,50,100,98.9,79,96.6,92.1,64,42,8,25,10,7,9,38,40,20,0,15
Cl.Cl.NCC(C(=O)Nc1cc(Br)c(-c2ccnc3[nH]ccc23)s1)c1ccccc1 (stereo not shown) [GSK1269851],0,18,11,0,25,47,0,7,0,11,26,1,56,99.8,37,0,0,70,13,12
O=C(Nc1cccc(Oc2ccc3nc(NC(=O)C4CC4)cn3n2)c1)c1ccccc1C(F)(F)F,6,4,0,24,0,23,10,18,0,0,15,11,0,0,10,0,0,26,0,0
COc1cc(Nc2nccc(-c3c(-c4cccc(NC(=O)c5c(F)cccc5F)c4)nn4ccccc34)n2)cc(OC)c1OC [GSK323521],28,56,17,0,0,6,92.1,39,33,33,33,23,91.6,5,8,26,100,22,0,10
Cn1cc(-c2ccc3c(c2)CCN3C(=O)Cc2cccc(F)c2)c2c(N)ncnc21 [GSK2603358],20,11,37,5,0,49,95.8,69,15,8,16,5,83,0,18,51,5,0,7,22
Oc1cc(Nc2ccnc3cc(I)ccc23)ccc1F [GW552771],0,13,0,0,0,28,9,0,2,0,11,5,0,1,17,0,0,0,0,9
CCCCc1nn2ncccc2c1-c1ccnc(Nc2ccc(N3CCN(C)CC3)cc2)n1 [GW684941],0,5,0,19,17,45,0,0,1,0,16,98.2,41,26,4,0,0,18,0,65
Cn1cc(-c2[nH]c3cc(NC(=O)[C@H](N)C4CCCCC4)cc4c3c2C=NNC4=O)cn1,88,69,83,0,0,15,27,99.1,55,97.5,17,12,47,98.7,24,5,0,93.1,75,54
CC(=O)Nc1nc2cnc(Nc3cc(NC(=O)c4cccc(C5(C#N)CC5)c4Cl)ccc3C)nc2s1,4,10,0,5,0,13,0,12,6,0,4,12,0,0,0,0,0,0,0,1
COc1cccc(C(=O)Nc2cccc(Oc3ccc4nc(NC(=O)C5CC5)cn4n3)c2)c1,8,0,2,21,0,17,9,0,15,0,0,0,0,0,33,14,0,19,10,0
O=C(Nc1cccc(-c2nn3ccccc3c2-c2ccnc(Nc3cccc(C(F)(F)F)c3)n2)c1)c1c(F)cccc1F [GSK292658],0,0,0,4,4,0,11,0,0,3,0,10,0,0,0,0,0,0,0,0
CC(C)c1nc(-c2cccc(NS(=O)(=O)c3c(F)cccc3F)c2F)c(-c2ccnc(Nc3ccc(N4CCOCC4)nc3)n2)s1 [GSK2008607],96.3,100,92.7,0,0,82,55,0,63,39,10,10,0,0,18,78,65,62,65,0
Cl.Cl.NCC(NC(=O)c1cc(-c2ccccc2)c(-c2ccnc3[nH]ccc23)s1)c1ccccc1 (stereo not shown) [GSK1321561],0,23,11,73,90.7,42,0,0,0,27,0,13,17,94.9,26,14,0,24,16,25
CN(c1ccc(NC(=O)Nc2cc(C(F)(F)F)ccc2F)cc1)c1ccnc(Nc2ccc(S(N)(=O)=O)cc2)n1 [GW809893],75,34,66,0,0,99.7,80,2,29,28,0,95.3,65,16,0,50,37,27,11,0
CCn1c(-c2nonc2N)nc2c(C#CC(C)(C)O)nc(OC[C@H](N)c3ccccc3)cc21 [GSK943949],0,23,5,0,5,1,0,58,9,7,20,0,0,0,12,0,0,34,2,34
Nc1n[nH]c2cnc(-c3ccccc3)cc12 [SB-642124],0,0,0,16,3,37,4,8,0,5,14,99.9,6,69,3,8,0,20,0,47
Cl.c1ccc(-c2ccc3c(Nc4ccc5[nH]ccc5c4)ccnc3c2)nc1 [GW440138],0,0,0,6,0,35,0,0,9,0,4,0,0,0,13,23,0,0,27,1
